The campaign covered roughly 340,000 compounds. About 4,500 (1.3%) were called active. About 5% were inconclusive and are not listed. Calls follow the shape of the dose curve; as a rule, active = well fitted inhibition curve with a large enough effect; inconclusive = small, poorly fitted or top-dose-only effect, or another doubt; inactive = no such curve, though single readings can be large or run the other way. The list comes from a sample in which actives are over-represented; it also holds similar structures and randomly drawn compounds.
Target: DNA polymerase beta (Homo sapiens) (UniProt P06746)
Assay: qHTS Assay for Inhibitors of DNA Polymerase Beta
Settings: Pol beta primer extension/strand displacement, fluorescence kinetic; series mostly up to 114 µM
Excerpt: The base excision repair system in human cells is a target for therapeutic modulation of the response to irradiation treatment and DNA-damaging drugs. A key enzyme in this system is the bi-functional DNA polymerase known as DNA polymerase Beta (Pol Beta). The following is a homogeneous kinetic assay to study the primer extension and strand-displacement reaction catalyzed by pol beta.
A stepwise description of the 1536-well assay is shown in next Table. Three microliters of reagents (buffer in column 3 and 4 as negative control and 10 nM Pol beta in columns 1, 2, and 5-48) was dispensed into 1,536-well black solid-bottomed plate. Compounds (23 nL) were transferred via Kalypsys pin tool equipped with 1536-pin array (10 nL slotted pins, V&P Scientific, San Diego, CA). The plates were incubated for 15 min at room temperature, and 1 uL substrate (50 nM final concentration) were added to start the reaction and immediately read at 0 min read on Viewlux reader. The plate were further incubated for 10 min at room temperature, and then read on Viewlux again. Throughout the screen, reagent bottle and all liquid lines were chilled and made light-tight to minimize reagent degradation. All screening operations were performed on a fully integrated robotic system (Kalypsys, San Diego, CA) containing one RX-130 and two RX-90 anthropomorphic robotic arms (Staubli, Duncan, SC). Library plates were screened starting from the lowest and proceeding to the highest concentration, and a double-dipping step of the highest concentration was required to access higher concentrations of compounds. Vehicle-only plates, with DMSO being pin-transferred to the entire column 5-48 compound area, were inserted uniformly at the beginning and the end of each library in order to monitor for and record any shifts in the background, which can be affected by reagent dispensers or loss in enzyme activity overtime. Screening data were corrected, normalized, and concentration-effect relationships were derived by using publicly-available curve fitting algorithms developed in-house (http://ncgc.nih.gov/pub/openhts). A four parameter Hill equation was fitted to the concentration-response data by minimizing the residual error between the modeled and observed responses.
Potency is read from the fitted curve at half-maximal effect.

Potency, inactive:
O=C(NCCCO)C(=O)Nc1c2c(nn1-c1ccc(F)cc1)CSC2
CCOC(=O)c1c(C)oc2nc(C)nc(N(CC(C)C)CC(C)C)c12
O=C(CSc1ncc(S(=O)(=O)c2ccc(Br)cc2)c(=O)[nH]1)Nc1ccc2c(c1)OCCO2
CCOc1cc(-c2nnc(SCC(=O)NC3CCCCC3)nc2-c2ccc(OC)c(OCC)c2)ccc1OC
Cc1ccn2c(Nc3ccc4c(c3)OCCO4)c(-c3ccc(C)s3)nc2c1
O=C(NC1CCCCC1)C1CCCN(S(=O)(=O)c2cccs2)C1 (stereo not given)
O=C1/C(=C\c2ccccc2Cl)SC(=S)N1CCC(=O)N1CCCc2ccccc21
Cc1ccc2nc(COc3ccccc3NC(=O)Nc3ccc(F)c(Cl)c3)cc(=O)n2c1
COc1ccccc1-c1noc(-c2ccc(NCc3ccccc3)c([N+](=O)[O-])c2)n1
CN=C1S/C(=C\c2ccc(Sc3ccc(Cl)cc3)o2)C(=O)N1C
O=C1CSC(=S)N1c1ccc(O)cc1
COc1ccc(NC(=O)CSC2=Nc3ccccc3C3=NC(CC(=O)NCc4ccccc4OC)C(=O)N23)cc1Cl (stereo not given)
Cc1ccc(/C=C2\SC(=S)N(CCC(=O)Nc3ccc(O)cc3)C2=O)cc1
Cc1cccc(N2CCN(C(=O)c3oc(=O)c4ccccc4c3-c3ccccc3)CC2)c1C
COc1ccc(/C=C2/SC(=O)N(CCCCCC(=O)Nc3ccccc3C(=O)O)C2=S)cc1
COc1ccc(S(=O)(=O)Nc2cc3c(C(=O)OC(C)C)c(C)oc3c3ccccc23)cc1
Cc1ccc(Nc2c(-c3ccc(C)cc3)nc3cnccn23)cc1
CCOc1ccc(N(CC)S(=O)(=O)N2CCCC(C(=O)Nc3ccc(C(C)=O)cc3)C2)cc1 (stereo not given)
Cc1ccc(OCCn2c(CNc3ccccc3C)nc3ccccc32)cc1
CN=C1S/C(=C\c2c(OC)cc(OC)cc2OC)C(=O)N1C
COc1ccc(S(=O)(=O)NCC(c2ccc(N(C)C)cc2)N2CCc3ccccc32)cc1OC (stereo not given)
COCCCNc1nc2c(-c3cccc(C(F)(F)F)c3)nnn2c2ccccc12
O=C(CC1N=C2c3ccccc3N=C(SCc3cccc(Cl)c3)N2C1=O)NCc1ccc2c(c1)OCO2 (stereo not given)
COc1ccc(Cl)cc1N(C)C(=O)c1cc2c(=O)oc3ccc(C)cc3c2s1
O=C(/C=C/c1cn(CC(O)CN2CCc3ccccc32)c2ccccc12)c1ccc(Br)cc1 (stereo not given)
Cc1cccc(C(=O)NCCc2nc3ccccc3n2Cc2ccccc2Cl)c1
Cc1ccc(C)c2sc(NC(=O)c3ccc(S(=O)(=O)N4CCCC4)cc3)nc12
CCN(CC)c1ccc(NC(=O)Cn2nc3c(cc2=O)CCCC3)c(C)c1
COc1ccc(C)cc1NC(=O)C(=O)NCCc1sc(-c2cccc(C)c2)nc1C
CCOC(=O)c1sc2nc(CSCC(=O)OCc3ccc(C(=O)OC)o3)[nH]c(=O)c2c1C
CCCCNC(=O)C1CCCN(c2nnc(C)c3c(C)n(-c4ccc(Cl)cc4)nc23)C1 (stereo not given)
CCCn1c2ccccc2c2cnn(CC(=O)N3CCCC(C(=O)OCC)C3)c(=O)c21 (stereo not given)
COc1ccc(NC(=S)NCc2cccs2)c(OC)c1
O=C(Cc1ccc(F)cc1)N/N=C/c1ccc2c(c1)OCO2
O=C(CCN1C(=O)/C(=C/c2cccs2)SC1=S)NNC(=O)c1cccc(O)c1
COc1cccc(CN2CCc3nc(SCC(=O)Nc4ccccc4)[nH]c(=O)c3C2)c1
CCOc1ccc(NC(=O)C2CCN(C(=O)N3CCOc4ccccc43)CC2)cc1
CCOC(=O)c1c(C)oc2ccc(N(C(=O)c3ccncc3)S(=O)(=O)c3ccc(CC)cc3)cc12
CCOc1ccc(NC(=O)C/C(C)=N/NC(=O)Cc2cccs2)cc1
COc1ccc(C)cc1NC(=O)CCc1c(C)nn(-c2ccc(N3CCOCC3)nn2)c1C

Potency, active:
CCC1=C/C(=C\c2ccc3c(c2)OCO3)C(=O)S1 14.1 µM
O=C(CSC1=Nc2ccccc2C2=NC(CC(=O)NCc3ccco3)C(=O)N12)NCc1ccco1 (stereo not given) 39.8 µM
C/C(=N\Nc1ccc(S(N)(=O)=O)cc1[N+](=O)[O-])c1cccs1 11.2 µM
O=C(CSc1nc2ccccc2c(=O)[nH]1)Nc1nc(-c2ccc(Br)cc2)cs1 4.47 µM
Cc1ccc(N=C2NC(=O)/C(=C/C=C/c3ccco3)S2)cc1C 10 µM
COc1ccccc1N1CC(C(=O)Nc2ccc(S(=O)(=O)N3CCOCC3)cc2)CC1=O (stereo not given) 79.4 µM
COc1ccc(N(Cc2cc3cc(OC)ccc3[nH]c2=O)S(C)(=O)=O)cc1 4.47 µM
CC(=O)c1ccc(S(=O)(=O)N2CCN(C(=O)/C=C/c3ccc4ccccc4n3)CC2)cc1 11.2 µM
O=C(CCCN1C(=O)/C(=C\c2ccco2)SC1=S)Nc1cccc2ccccc12 10 µM
CC1=CCC2C(=O)N(c3cccc(C(=O)NC(C)c4ccccc4)c3)C(=O)C2C1 (stereo not given) 39.8 µM
